Source: PubChem BioAssay
For part of these data: Potency and affinity values are given separately. Calls of active or inactive are those of the source.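 How the source made its calls, unless noted: active means fluorescence ratio normalized to control raised more than 50% in primary screen plus both repeat runs; inactive means the rest.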

Legend:
[1] = test system: TRPC4 beta (transient receptor potential cation channel C4), mouse; assay: TRPC4 cation channel opening, retest – cell-based, Fluo4 calcium, HEK293 TRPC4beta/mu-opioid, duplicates, 10 µM, confirmation (AID 2426); settings: Fluo4 calcium fluorescence, at 10 µM; stronger effect = higher value
[2] = test system: transient receptor potential cation channel C4 beta (TRPC4), mouse; assay: TRPC4 cation channel opening, second retest – cell-based, second round, Fluo4, HEK293 TRPC4beta/mu-opioid, 1 µM, confirmation (AID 2461;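 active means primary screen active and over 50% activation in each of two duplicate runs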); settings: Fluo4 calcium fluorescence, at 1 µM; stronger effect = higher value
[3] = test system: TRPC4 (transient receptor potential cation channel C4 beta), mouse; assay: potentiation of DAMGO EC20 TRPC4 response – cell-based, second round, Fluo-4, HEK293 TRPC4beta/mu-opioid, 1 µM, confirmation (AID 2554;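 active means primary screen hit whose fluorescence ratio, in both repeats, exceeds the weak agonist control mean by 3 SD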); settings: DAMGO EC20, Fluo-4 calcium flux, at 1 µM; stronger effect = higher value
[4] = test system: TRPC4 beta (transient receptor potential cation channel C4), mouse; assay: potentiation of DAMGO EC20 TRPC4 response – cell-based, Fluo-4, HEK293 TRPC4beta/mu-opioid, confirmation (AID 2555;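 active means primary screen hit whose calcium fluorescence ratio, in both repeats, exceeds the weak agonist control mean by 3 SD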); settings: DAMGO EC20, Fluo-4 calcium flux, at 10 µM; stronger effect = higher value
[5] = biological target: Short transient receptor potential channel 4 (Mus musculus) (UniProt Q9QUQ5); assay: blockers of DAMGO-evoked TRPC4 calcium flux – cell-based, Fluo4, HEK293 TRPC4beta/mu-opioid, confirmation (AID 2636;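 active means calcium signal cut by more than 3 SD below the full-agonist control yet still positive, in both repeats and the earlier primary screen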); settings: at 10 µM; stronger effect = higher value
Chain of Short transient receptor potential channel 4 (Mus musculus) (Q9QUQ5 whole entry, looked up): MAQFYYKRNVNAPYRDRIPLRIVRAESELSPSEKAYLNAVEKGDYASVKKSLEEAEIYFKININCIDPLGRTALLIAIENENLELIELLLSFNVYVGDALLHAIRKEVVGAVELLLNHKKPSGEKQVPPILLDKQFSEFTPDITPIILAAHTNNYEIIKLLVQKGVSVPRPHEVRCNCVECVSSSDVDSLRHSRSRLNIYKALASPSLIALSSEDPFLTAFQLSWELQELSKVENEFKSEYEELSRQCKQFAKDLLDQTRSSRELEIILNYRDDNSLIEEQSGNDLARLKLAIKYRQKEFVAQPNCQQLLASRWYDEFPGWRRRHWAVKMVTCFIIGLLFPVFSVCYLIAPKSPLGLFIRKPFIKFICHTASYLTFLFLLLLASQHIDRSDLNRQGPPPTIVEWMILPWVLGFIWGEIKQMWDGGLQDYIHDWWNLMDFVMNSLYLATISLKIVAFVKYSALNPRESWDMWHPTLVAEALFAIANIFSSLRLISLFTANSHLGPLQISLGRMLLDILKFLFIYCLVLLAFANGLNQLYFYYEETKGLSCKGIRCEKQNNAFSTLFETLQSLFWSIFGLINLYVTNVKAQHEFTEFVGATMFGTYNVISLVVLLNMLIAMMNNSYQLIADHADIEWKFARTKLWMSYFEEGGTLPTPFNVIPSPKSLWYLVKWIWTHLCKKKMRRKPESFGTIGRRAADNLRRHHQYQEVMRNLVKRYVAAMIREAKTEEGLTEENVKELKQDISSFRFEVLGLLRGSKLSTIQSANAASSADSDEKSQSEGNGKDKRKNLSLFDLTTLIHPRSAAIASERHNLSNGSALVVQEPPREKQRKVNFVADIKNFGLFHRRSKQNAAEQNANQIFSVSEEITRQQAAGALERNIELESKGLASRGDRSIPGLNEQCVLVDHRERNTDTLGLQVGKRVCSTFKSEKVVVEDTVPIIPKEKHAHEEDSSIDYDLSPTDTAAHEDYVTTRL

[6] = biological target: Short transient receptor potential channel 4 (Mus musculus) (UniProt Q9QUQ5); assay: blockers of DAMGO-evoked TRPC4 calcium flux – cell-based, second round, Fluo4, HEK293 TRPC4beta/mu-opioid, 1 µM, confirmation (AID 2637;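 active means calcium signal ratio cut to more than 3 SD under the fully stimulated control mean yet still positive, in both repeats and the primary screen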); settings: at 1 µM; stronger effect = higher value
[7] = biological target: Short transient receptor potential channel 4 (Mus musculus) (UniProt Q9QUQ5); assay: calcium entry via TRPC4 opening agents – cell-based, HEK293 TRPC4/mu-opioid, Fluo-4 calcium, dose response (AID 434937;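 active means primary screen activator hit with a dose response curve and TRPC4 channel activation at any tested dose; inactive means no activation, no dose response, or not a primary hit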)
[8] = biological target: Short transient receptor potential channel 4 (Mus musculus) (UniProt Q9QUQ5); assay: potentiation of DAMGO-evoked TRPC4 calcium signal – cell-based, HEK293 TRPC4/mu-opioid, Fluo-4 calcium, EC20 DAMGO, dose response (AID 434941;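 active means earlier screen potentiator hit that boosts the TRPC4 ion channel at some dose, with a dose response; inactive means no potentiation, no dose response, or not a prior hit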;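 further: calcium entry triggered by an EC20 dose of DAMGO at the co-expressed mu-opioid receptor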)
[9] = biological target: Short transient receptor potential channel 4 (Mus musculus) (UniProt Q9QUQ5); assay: block of DAMGO-driven TRPC4 calcium entry – cell-based, HEK293 TRPC4/mu-opioid, Fluo-4 calcium, dose response (AID 434942;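 active means primary screen inhibitor hit that blocks the TRPC4 channel at some tested dose, yielding a dose curve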)
[10] = biological target: Short transient receptor potential channel 6 (Mus musculus) (UniProt Q61143); assay: TRPC6 blockade by TRPC4 inhibitor hits – cell-based, HEK293, membrane potential dye, duplicate, selectivity assay for TRPC4 inhibitor project, confirmation (AID 434948;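 active means active in primary screen and both duplicates, each dropping signal beyond three positive-control SD with fluorescence still positive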); settings: HEK293 TRPC6, membrane potential dye fluorescence, at 10 µM, stimulated with maximal-effect acetylcholine; stronger effect = higher value
Chain of Short transient receptor potential channel 6 (Mus musculus) (Q61143 whole entry, looked up): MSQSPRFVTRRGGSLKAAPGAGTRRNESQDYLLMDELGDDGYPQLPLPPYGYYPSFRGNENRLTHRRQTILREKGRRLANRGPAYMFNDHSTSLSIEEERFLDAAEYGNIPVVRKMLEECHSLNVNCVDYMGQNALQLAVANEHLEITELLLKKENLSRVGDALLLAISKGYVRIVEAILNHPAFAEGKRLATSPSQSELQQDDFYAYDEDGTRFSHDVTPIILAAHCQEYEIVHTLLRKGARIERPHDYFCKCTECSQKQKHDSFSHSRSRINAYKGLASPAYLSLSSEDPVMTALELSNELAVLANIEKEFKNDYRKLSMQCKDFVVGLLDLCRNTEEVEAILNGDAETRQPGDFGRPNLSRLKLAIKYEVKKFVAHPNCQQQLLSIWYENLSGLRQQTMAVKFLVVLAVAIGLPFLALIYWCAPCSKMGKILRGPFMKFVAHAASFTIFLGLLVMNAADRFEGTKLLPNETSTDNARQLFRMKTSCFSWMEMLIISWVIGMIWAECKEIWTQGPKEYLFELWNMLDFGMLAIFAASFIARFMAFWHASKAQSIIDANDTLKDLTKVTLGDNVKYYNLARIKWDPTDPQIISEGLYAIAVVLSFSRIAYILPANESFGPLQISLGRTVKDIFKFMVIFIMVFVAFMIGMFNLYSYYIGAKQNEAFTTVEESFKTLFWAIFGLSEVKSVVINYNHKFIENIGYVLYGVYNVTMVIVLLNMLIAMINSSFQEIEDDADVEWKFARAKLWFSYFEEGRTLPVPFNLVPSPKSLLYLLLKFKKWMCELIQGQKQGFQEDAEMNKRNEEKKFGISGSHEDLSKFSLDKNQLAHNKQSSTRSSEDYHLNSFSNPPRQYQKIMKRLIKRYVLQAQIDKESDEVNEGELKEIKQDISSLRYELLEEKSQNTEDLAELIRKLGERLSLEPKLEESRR

[11] = biological target: Short transient receptor potential channel 6 (Mus musculus) (UniProt Q61143); assay: TRPC6 opening by TRPC4 activator hits – cell-based, HEK293, membrane potential dye, duplicate, selectivity assay for TRPC4 activator project, confirmation (AID 434950;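 active means membrane potential signal rise above negative control mean plus 3 SD in both duplicates, also active in the earlier TRPC4 screen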); settings: HEK293 TRPC6, membrane potential fluorescence, at 10 µM; activation: stronger effect = higher value; outcome: activation
[12] = biological target: Short transient receptor potential channel 6 (Mus musculus) (UniProt Q61143); assay: positive modulators of mouse TRPC6 channel – HEK293 cells, membrane potential dye, duplicate, selectivity assay for TRPC4 potentiator project, confirmation (AID 434952;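 active means compound raising the membrane signal above positive-control mean plus 3 SD in both repeats, and a primary screen hit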); settings: HEK293 TRPC6, membrane potential dye fluorescence, at 10 µM, maximal acetylcholine added after compound; stronger effect = higher value
[13] = biological target: Short transient receptor potential channel 4 (Mus musculus) (UniProt Q9QUQ5); assay: calcium flux activators in TRPC4/5HT1a cells, counter-screen for TRPC4 activator project, cell-based, second counter screen, HEK293 TRPC4/5HT1a, Fluo-4 (AID 434977;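 active means calcium signal rise above buffer-control mean plus 5 SD in both duplicates, and also a hit in the primary screen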); settings: Fluo-4 calcium flux, at 10 µM; stronger effect = higher value
[14] = serotonin-gated TRPC4 signal block – cell-based, second counter screen, HEK293 TRPC4/5HT1a, Fluo-4, counter-screen for TRPC4 inhibitor project, confirmation (AID 434978;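 active means primary screen active whose calcium signal fell more than 3 SD beyond the full-serotonin control mean in both duplicate plates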;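 further: serotonin given first at submaximal then at maximal dose after compound preincubation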); settings: Fluo-4 calcium flux, at 10 µM, serotonin added to trigger calcium flux; stronger effect = higher value
[15] = test system: TRPC4 (mouse), co-expressed with 5HT1a in HEK293; assay: enhancement of serotonin-evoked TRPC4 response – cell-based, second counter screen, HEK293 TRPC4/5HT1a, Fluo-4, counter-screen for TRPC4 potentiator project, confirmation (AID 434979;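 active means signal rise over 3 SD above mean of control wells given weak agonist, in both repeats and first screen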); settings: Fluo-4 calcium flux, at 10 µM, serotonin added at its EC20 dose; stronger effect = higher value
[16] = nonspecific calcium rise without TRPC4 – cell-based, HEK293 mu-opioid receptor line, counter-screen for TRPC4 activator project, confirmation (AID 449723;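 active means hit in primary screen, with calcium signal over 5 SD above buffer well mean in both duplicates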;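 further: counter screen cells carry the mu-opioid receptor alone and lack TRPC4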); settings: HEK293 mu-opioid cells, Fluo-4 calcium fluorescence, at 10 µM; stronger effect = higher value
[17] = nonspecific potentiation of DAMGO calcium response – cell-based, HEK293 mu-opioid receptor line, counter-screen for TRPC4 allosteric potentiator project, confirmation (AID 449724;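 active means calcium signal rise more than 3 SD above the low-dose agonist control mean, in both duplicate plates and the primary screen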); settings: HEK293 mu-opioid receptor cells, Fluo-4 calcium flux, at 10 µM, compound added before EC20 DAMGO stimulus; stronger effect = higher value

CC(C)CN(C(=O)COC(=O)CCC(=O)c1ccc(Cl)cc1)c1c(N)n(Cc2ccccc2)c(=O)[nH]c1=O
inactive: outcome [1] | outcome [2] | outcome [3] | outcome [4] | outcome [5] | outcome [6] | outcome [7] | outcome [8] | outcome [9] | outcome [10] | outcome [11] | outcome [12] | outcome [13] | outcome [14] | outcome [15] | outcome [16] | outcome [17]

O=S(=O)(Nc1ccc(S(=O)(=O)Nc2cccc3ccccc23)cc1)c1ccccc1
inactive: outcome [1] | outcome [2] | outcome [3] | outcome [4] | outcome [5] | outcome [6] | outcome [7] | outcome [8] | outcome [9] | outcome [10] | outcome [11] | outcome [12] | outcome [13] | outcome [14] | outcome [15] | outcome [16] | outcome [17]

Clc1ccc(Cl)c(OCCCCN2CCNCC2)c1
inactive: outcome [1] | outcome [2] | outcome [3] | outcome [5] | outcome [6] | outcome [7] | outcome [8] | outcome [9] | outcome [10] | outcome [11] | outcome [12] | outcome [13] | outcome [14] | outcome [16] | outcome [17]
active: potentiation [4] 13% | potentiation [15] 6.61%

COc1ccc(CCNC(=O)C2CCN(C(=O)c3ccc(C(C)(C)C)cc3)CC2)cc1
inactive: outcome [1] | outcome [2] | outcome [3] | outcome [4] | outcome [5] | outcome [6] | outcome [7] | outcome [8] | outcome [9] | outcome [10] | outcome [11] | outcome [12] | outcome [13] | outcome [14] | outcome [15] | outcome [16] | outcome [17]

CCC(=O)Nc1cc(ON=C(C)C)cc([N+](=O)[O-])c1
inactive: outcome [1] | outcome [2] | outcome [3] | outcome [4] | outcome [5] | outcome [6] | outcome [7] | outcome [8] | outcome [9] | outcome [10] | outcome [11] | outcome [12] | outcome [13] | outcome [14] | outcome [15] | outcome [16] | outcome [17]

CCN1CCN(C(=O)c2cc(-c3ccc(Cl)s3)nc3ccccc23)CC1
active: potentiation [4] 148% | potentiation [15] 37%
inactive: outcome [1] | outcome [2] | outcome [3] | outcome [5] | outcome [6] | outcome [7] | outcome [8] | outcome [9] | outcome [10] | outcome [11] | outcome [12] | outcome [13] | outcome [14] | outcome [16] | outcome [17]

COC(=O)c1ccccc1N=Nc1c(C)[nH][nH]c1=O
inactive: outcome [1] | outcome [2] | outcome [3] | outcome [5] | outcome [6] | outcome [7] | outcome [8] | outcome [9] | outcome [10] | outcome [11] | outcome [12] | outcome [13] | outcome [14] | outcome [16] | outcome [17]
active: potentiation [4] 73% | potentiation [15] 14.7%

Oc1c(Br)cc(C2N=C(c3ccccc3Cl)NO2)cc1Br (stereo not given)
inactive: outcome [1] | outcome [2] | outcome [3] | outcome [4] | outcome [5] | outcome [6] | outcome [7] | outcome [8] | outcome [9] | outcome [10] | outcome [11] | outcome [12] | outcome [13] | outcome [14] | outcome [15] | outcome [16] | outcome [17]

COc1ccc(C(=O)OCCc2sc[n+](CC(=O)c3ccccc3)c2C)cc1
active: inhibition [10] 43%
inactive: outcome [1] | outcome [2] | outcome [3] | outcome [4] | outcome [5] | outcome [6] | outcome [7] | outcome [8] | outcome [9] | outcome [11] | outcome [12] | outcome [13] | outcome [14] | outcome [15] | outcome [16] | outcome [17]

O=[N+]([O-])c1cccc(CSc2nnc(Cc3ccccc3)n2-c2ccc(F)cc2)c1
inactive: outcome [1] | outcome [2] | outcome [3] | outcome [4] | outcome [5] | outcome [6] | outcome [7] | outcome [8] | outcome [9] | outcome [10] | outcome [11] | outcome [12] | outcome [13] | outcome [14] | outcome [15] | outcome [16] | outcome [17]

C#CC[N+]1(CC#Cc2cccc3ccccc23)CCOCC1
active: potentiation [4] 22% | potentiation [15] 26.3%
inactive: outcome [1] | outcome [2] | outcome [3] | outcome [5] | outcome [6] | outcome [7] | outcome [8] | outcome [9] | outcome [10] | outcome [11] | outcome [12] | outcome [13] | outcome [14] | outcome [16] | outcome [17]

COc1cccc(C(=O)Oc2ccc(/C=N/Nc3ccc(C(=O)O)cc3)cc2OC)c1
inactive: outcome [1] | outcome [2] | outcome [3] | outcome [4] | outcome [5] | outcome [6] | outcome [7] | outcome [8] | outcome [9] | outcome [10] | outcome [11] | outcome [12] | outcome [13] | outcome [14] | outcome [15] | outcome [16] | outcome [17]

OCCNCc1cc(Br)ccc1OCc1ccccc1
inactive: outcome [1] | outcome [2] | outcome [3] | outcome [4] | outcome [5] | outcome [6] | outcome [7] | outcome [8] | outcome [9] | outcome [10] | outcome [11] | outcome [12] | outcome [13] | outcome [14] | outcome [15] | outcome [16] | outcome [17]

CCOC(=O)c1c(C)n(C)c2ccc(OCC(O)CNCCc3ccccc3)cc12 (stereo not given)
inactive: outcome [1] | outcome [2] | outcome [3] | outcome [4] | outcome [5] | outcome [6] | outcome [7] | outcome [8] | outcome [9] | outcome [10] | outcome [11] | outcome [12] | outcome [13] | outcome [14] | outcome [15] | outcome [16] | outcome [17]

CCOP(=O)(OCC)c1nc(-c2ccc(Cl)cc2Cl)oc1N1CCCCC1
active: potentiation [15] 54.2%
inactive: outcome [1] | outcome [2] | outcome [3] | outcome [4] | outcome [5] | outcome [6] | outcome [7] | outcome [8] | outcome [9] | outcome [10] | outcome [11] | outcome [12] | outcome [13] | outcome [14] | outcome [16] | outcome [17]
